Drawing on PubChem BioAssay (NCI), this text covers growth for 40 compounds.

This is part of a sample that, as a whole, favours compounds with a hit. Of some 83,000 tested, about 20% had one in any assay.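 Each cell line was grown in a 96-well plate and treated with one concentration of compound for 48 hours. Values below 10 were considered active.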 The source made the active and inactive calls.

This test relates to HS 578T breast. The experiment in a line: NCI-60 one-dose screen, 48 h (100 = growth as untreated, 0 = no growth, -100 = all killed). To be noted: 10 µM unless noted. Here is the method: Growth inhibition of the HS 578T human tumor cell line is measured as a screen for anti-cancer activity. Cells are grown in 96 well plates and exposed to the test compound for 48 hours. Compounds are tested at a single concentration, which is 10^-5 M for most compounds. The reported endpoint is percent growth (GI% or GIPRCNT), where numbers from 0 - 100% represent growth inhibition, and numbers from -100% - 0 represent cell death. For example, a value of 40 represents 60% growth inhibition. A value of 0 means no net growth occurred over the course of the experiment. A value of -40 indicates 40% of cells at the beginning of the experiment died by the end of the experiment. A value of -100 means all cells are dead at the end of the experiment.
NCI-60 Human Tumor Cell Lines Screen was performed using the standard one-dose NCI protocol, which is described in more detail at https://dtp.cancer.gov/discovery_development/nci-60/default.htm.
Compounds with GIPRCNT values below 10 were considered active. Activity score was based on GIPRCNT using the following formula: […]
Score is 0 for GIPRCNT values of 100 or above, 50 for GIPRCNT values of 0, and 100 for GIPRCNT values of -100.
On to `CN(C)C(=S)Sc1ccc([N+](=O)[O-])cc1[N+](=O)[O-]`, for which the growth is 97.5% (inactive).

`CCOc1cc(NC(=O)c2ccccc2)c(OCC)cc1N`: the growth is 100% (inactive).

Regarding `C#CCNC(=O)CC[C@]1(C)[C@H]2CC[C@@H]3[C@@H]([C@@](C)(O)CCC=C(C)C)CC[C@@]3(C)[C@]2(C)CC[C@H]1C(=C)C`, the growth is 35.6% [100 µM] (inactive).

With `CCc1ccc(C2=C/C(=C/c3ccccc3)C(=O)N2CCc2ccc(S(N)(=O)=O)cc2)cc1`, the growth was 97.5% (inactive).

Regarding `C#C[C@]1(O)CC[C@H]2[C@@H]3CC=C4c5nc(Nc6ccccc6[N+](=O)[O-])sc5CC[C@]4(C)[C@H]3CC[C@@]21C`, the growth is 21.4% (inactive).

As for `C=C(C)[C@@H]1CC[C@]2(C(=O)NCCNCCNCCN)CC[C@]3(C)[C@H](CC[C@@H]4[C@@]5(C)CCC(=O)C(C)(C)[C@@H]5CC[C@]43C)[C@@H]12`, the growth is 47.8% [100 µM] (inactive).

Consider `O=C(CCCSc1nc(-c2ccccc2)cc(-c2ccccc2)n1)NO`, for which the growth is 45.2% (inactive).

Regarding `CC/C=C(\C)C(CCC)(CN=O)C(=O)OCC` (stereo not given), the growth was 143% (inactive).

On to `Cc1cc(C)c(O)c(CNCCCCCCNCc2cc(C)cc(C)c2O)c1`, for which the growth is -44.9% (active).

With `CSc1nc(N)c(N=Nc2ccc(S(=O)(=O)Nc3nnc(C)s3)cc2)c(=O)[nH]1`, the growth was 89.4% (inactive).

Consider `CCOC(=O)c1nc2c3ccccc3ccn2c1C(=O)OC`, for which the growth is 105% (inactive).

In the case of `C[C@@H](NC(=O)[C@@H](CC(=O)N1CCC(N2CCCCC2)CC1)N1C(=O)[C@@H](N2C(=O)OC[C@@H]2c2ccccc2)[C@H]1/C=C/c1cccc(Cl)c1)c1ccccc1`, the growth is 63.2% (inactive).

Regarding `Nc1nc(N)c2c(n1)NC(c1ccc(F)cc1)C1CCc3ccccc3C1=N2` (stereo not given), the growth was 84.1% (inactive).

Regarding `c1cc2ccc3cc2cc1CNCCN1CCNCc2ccc4ccc(cc4c2)CNCCN(CCNC3)CCNCc2ccc3ccc(cc3c2)CNCC1`, the growth was 48.4% (inactive).

In the case of `O=C(OCc1ccc2c(Cl)cc(Cl)c(O)c2n1)N1CCN(C(=O)c2cc3cc(F)ccc3[nH]2)CC1`, the growth is 12.5% (inactive).

As for `Cn1cc(-c2nnc(-c3cn(C)c4ncc(Br)cc34)s2)c2cc(Br)ccc21`, the growth is 89.3% (inactive).

Take `O=c1c2c3c(sc2n2cnnc2n1Cc1ccccc1)CCCC3`: the growth is 94.2% (inactive).

For the compound `CCOc1ccc(/C=C(\C#N)c2cc3ccccc3[nH]2)cc1`, the growth is 66.4% (inactive).

`Cc1ccc(Cn2c(O)c(N=NC(=O)c3ccc(S(N)(=O)=O)cc3)c3ccccc32)cc1`: the growth was 101% (inactive).

In the case of `CCN(CC)c1ccc2cc(C(Nc3ccc(C)cc3)c3nnnn3C(C)(C)C)c(=O)oc2c1` (stereo not given), the growth is 90.7% (inactive).

Turning to `C=C(C)[C@@H]1CC[C@]2(C(N)=O)CC[C@]3(C)[C@H](CC[C@@H]4[C@@]5(C)C/C(=C/c6cccnc6)[C@H](O)C(C)(C)[C@@H]5CC[C@]43C)[C@@H]12`, the growth was 43.2% [100 µM] (inactive).

As for `O=C1C(Cl)=C(Nc2ccc3cn[nH]c3c2)C(=O)c2ccccc21`, the growth was -50.4% (active).

Turning to `C[n+]1c(-c2ccccc2)c2cc(N)ccc2c2ccccc21`, the growth was 27.1% (inactive).

For `O=C(NNc1ccc(-c2ccccc2)nn1)c1ccc(F)cc1`, the growth is 101% (inactive).

For the compound `C#C[C@]1(O)CC[C@H]2[C@@H]3CC=C4c5nc(Nc6ccc(OC)cc6OC)sc5CC[C@]4(C)[C@H]3CC[C@@]21C`, the growth is -12.7% (active).

In the case of `CNC(=O)c1cc(Oc2cccc3nc(NC(=O)Nc4cc(C(F)(F)F)cc(C(F)(F)F)c4)ccc23)ccn1`, the growth was 22.2% (inactive).

Regarding `CC(C)C1=NOC(=O)C1=Cc1cn(-c2cccnc2)nc1-c1ccccc1`, the growth is 106% (inactive).

As to `CC1(C)CC[C@]2(C(=O)OC(=O)[C@]34CCC(C)(C)C[C@@H]3C3=CC[C@@H]5[C@@]6(C)CCC(=O)C(C)(C)[C@@H]6CC[C@@]5(C)[C@]3(C)CC4)CC[C@]3(C)C(=CC[C@@H]4[C@@]5(C)CCC(=O)C(C)(C)[C@@H]5CC[C@]43C)[C@H]2C1`, the growth is 57.3% [100 µM] (inactive).

`COCCCNc1nc(NC(=O)c2cc(Br)cc(C(F)(F)F)c2)cc(-c2cccnc2)n1`: the growth was 83% (inactive).

Take `O=C1COCCN1c1ccc(Nc2nc(Cl)nc(N3CCOCC3)n2)cc1`: the growth is 104% (inactive).

Regarding `CCCCC1COc2cccc3c2N1C=C/C3=C\C(=O)n1ccc2ccccc21` (stereo not given), the growth was 88% (inactive).

For the compound `Clc1ccc2nc(-c3ccc(-c4ccc(/C=N/NC5=NCCN5)cc4)s3)cn2c1`, the growth is 92.6% (inactive).

With `COCc1nc2ccccc2[nH]1`, the growth was 101% (inactive).

With `O=S(=O)(c1ccc(N/N=C\c2ccccc2Cl)cc1)c1ccc(N/N=C/c2ccccc2Cl)cc1`, the growth was 83% (inactive).

Turning to `Cc1ccc(-n2nc3n(/c2=N\C(=O)NS(=O)(=O)c2ccc(C)cc2)CCN3C2=NCCN2)cc1`, the growth was 99.7% (inactive).

Take `CC(=O)n1cc(C=O)c2ccccc21`: the growth was 104% (inactive).

`Fc1ccc(NC(=S)c2ccccc2)cc1`: the growth is 101% (inactive).

Regarding `CC(=O)OC[C@]12CC[C@@H](C(=O)CBr)[C@@H]1[C@H]1CC[C@@H]3[C@@]4(C)CCCNC(C)(C)[C@@H]4CC[C@@]3(C)[C@]1(C)CC2`, the growth is -22.7% [100 µM] (active).

Take `C=CCCCCCCCCC(=O)OC(C)C`: the growth was 93.9% (inactive).

As to `COc1ccc(C(C(=O)O)c2ccc(OC)cc2)cc1`, the growth is 129% (inactive).
